The source of these data is PubChem BioAssay (Tox21).

The nature of experiment [1]: qHTS assay to identify small molecule that activate the aryl hydrocarbon receptor (AhR) signaling pathway - cell viability counter screen (AID 743086).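 Note: HepG2 liver cells carrying the AhR DRE luciferase reporter; series mostly up to about 70 µM; nearly all actives have a fitted effect of over 45% in size.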 The gist of the method:
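HepG2-AhR-luc (HG2L7.5c1) cells, 4000/well, treated 24 h at 37 C with compound; viability measured as CellTiter-Fluor fluorescence after 30 min in the same wells as the luciferase read.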
Background: qHTS replaces the single test concentration by a dilution series.

Experiment [2] addresses Peroxisome proliferator-activated receptor gamma (Homo sapiens) (UniProt P37231). Description: qHTS assay to identify small molecule agonists of the peroxisome proliferator-activated receptor gamma (PPARg) signaling pathway (AID 743094; active = well fitted activation curve with a large enough effect in the signal ratio in the repeat runs, not every such curve was filed as active; the % refers to the signal ratio). An outline of the steps:
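Fluorescence-based beta-lactamase readout in HEK293H PPARg UAS-bla cells after 17 h compound exposure (37C) and 1 h B/G FRET substrate incubation at room temperature.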

Experiment [3] has the same target. Description: qHTS assay to identify small molecule antagonists of the peroxisome proliferator-activated receptor gamma (PPARg) signaling pathway (AID 743191; calls by dose curve; note: series mostly up to about 63 µM; nearly all actives have a fitted effect of over 30% in size). An outline of the steps: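 GeneBLAzer PPARg UAS-bla HEK293H cells, 5 h post-plating, exposed to compounds 17 h at 37C. LiveBLAzer B/G FRET substrate added for 1 h at room temperature; beta-lactamase reporter read by fluorescence intensity.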

Experiment [4] is described as follows: qHTS assay to identify small molecule antagonists of the peroxisome proliferator-activated receptor gamma (PPARg) signaling pathway - cell viability counter screen (AID 743194). Note: nearly all actives have a fitted effect of over 55% in size. The gist of the method:
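Cytotoxicity counter screen in PPARg-bla HEK293H cells, same wells as reporter assay. Compounds plus 50 nM rosiglitazone (final) for 17 h at 37 C, then viability read by CellTiter-Glo luminescence.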

Experiment [5] in a line: qHTS assay for small molecule agonists of the antioxidant response element (ARE) signaling pathway (AID 743202; active = well fitted activation curve with a large enough effect in the signal ratio in the repeat runs, not every such curve was filed as active; the % refers to the signal ratio; note: potency is the fitted concentration of half-maximal effect). An outline of the steps:
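HepG2 ARE-bla reporter line, 2,000 cells/well; 5 h preincubation 37 C/5% CO2; compound (DMSO) 16 h 37 C; B/G FRET substrate 2 h RT; fluorescence intensity.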

The nature of experiment [6]: qHTS assay for small molecule activators of the heat shock response signaling pathway - cell viability counter screen (AID 743209). Note: nearly all actives have a fitted effect of over 50% in size. Note: potency is the fitted concentration of half-maximal effect. An outline of the steps:
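To flag cytotoxic compounds, HSE-bla HeLa cells plated at 1500 cells/well were dosed for 5 h at 37 C, followed by the reporter FRET read and then CellTiter-Glo, with luminescence recorded 30 min after reagent addition.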

Experiment [7] is described as follows: qHTS assay for small molecule activators of the heat shock response signaling pathway (AID 743210; active = well fitted activation curve with a large enough effect in the signal ratio in the repeat runs, with a control signal flat, not every such curve was filed as active; the % refers to the signal ratio;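 note: HeLa cells with beta-lactamase reporter driven by heat shock elements; series mostly up to about 63 µM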). An outline of the steps:
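Beta-lactamase reporter read-out: FRET substrate fluorescence after 2.5 h at RT, following 5 h compound treatment at 37 C of HeLa cells carrying HSE-driven bla reporter; quantitative HTS format.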

Experiment [8] in a line: qHTS assay to identify small molecule agonists of the peroxisome proliferator-activated receptor delta (PPARd) signaling pathway - cell viability counter screen (AID 743211). Note: nearly all actives have a fitted effect of over 55% in size. An outline of the steps:
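HEK293H PPARd-bla, 3000 cells/well; 5 h preincubation 37C/5% CO2; cpd in DMSO, 17 h 37C; B/G FRET substrate 2 h RT; CellTiter-Glo 30 min RT, luminescence.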

The nature of experiment [9]: qHTS assay for small molecule agonists of the antioxidant response element (ARE) signaling pathway - cell viability counter screen (AID 743203; calls by dose curve; note: nearly all actives have a fitted effect of over 55% in size). An outline of the steps:
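Parallel cytotoxicity read-out for the ARE-bla screen: HepG2 reporter cells, 16 hrs with compounds, then CellTiter-Glo luminescence.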

Results filed as inconclusive are left out. Unmarked numbers belong to inactive results. Activity calls are given as the source filed them. Unless noted, calls come from the whole dose curve; as a rule, active = well fitted curve in the direction sought with a large enough effect in the repeat runs; inconclusive = weak or mixed curves; inactive = no such curve, though single readings can be large; an effect the other way counts as inactive or inconclusive.
% is set by controls: 0 for no effect and ±100 for the full control effect.

Chain of Peroxisome proliferator-activated receptor gamma (Homo sapiens) (P37231 whole entry, looked up): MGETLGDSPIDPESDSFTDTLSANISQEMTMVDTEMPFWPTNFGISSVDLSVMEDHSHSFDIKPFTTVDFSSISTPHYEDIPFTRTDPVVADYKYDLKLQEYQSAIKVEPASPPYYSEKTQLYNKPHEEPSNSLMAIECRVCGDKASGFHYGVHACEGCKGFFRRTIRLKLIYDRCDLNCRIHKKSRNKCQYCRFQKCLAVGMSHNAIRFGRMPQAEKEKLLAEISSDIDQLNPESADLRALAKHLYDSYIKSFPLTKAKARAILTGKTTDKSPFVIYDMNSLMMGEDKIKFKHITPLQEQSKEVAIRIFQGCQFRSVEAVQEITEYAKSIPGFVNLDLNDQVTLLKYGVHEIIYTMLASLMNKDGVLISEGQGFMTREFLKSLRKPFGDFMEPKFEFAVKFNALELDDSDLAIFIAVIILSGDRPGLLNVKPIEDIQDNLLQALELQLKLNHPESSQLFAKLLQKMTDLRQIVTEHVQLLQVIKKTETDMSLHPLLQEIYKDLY

Take `C/C(Cl)=C/CCl`: the compound was classed as inactive in experiment [1], in experiment [2], in [3], in experiment [4], in experiment [7] and in experiment [8]. The Potency in experiment [5] is 31.2 µM (active). For the same compound, the Potency result in experiment [6] is “inactive”.
For `CCCCCCCCCCCCCC(=O)OCC`, the result in [1], in experiment [2], in experiment [4], in experiment [9], in [7] and in [8] was inactive. Besides, the Potency entry in experiment [6] was “inactive”.
Take `O=CN1CCCCC1`: the compound was called inactive in experiment [1], in experiment [2], in experiment [3], in [4], in experiment [7] and in experiment [8]. Moreover, the Potency result in [5] and in experiment [6] was “inactive” throughout.
Take `C=CCCCCCCCCCCCCCC`: the outcome in [1], in experiment [2], in experiment [3], in [4], in experiment [9] and in experiment [7] was inactive. Further, the outcome in experiment [8] was inactive. Also, in experiment [6], the Potency result is “inactive”.
As for `O=S(=O)(O)c1ccc(Cl)cc1`, the compound was called inactive in experiment [1], in [3], in experiment [4], in [9], in [7] and in experiment [8]. The Potency result in experiment [5] and in experiment [6] was “inactive” each time.
As for `CCCC[O][Al]([O]CCCC)[O]CCCC`, the outcome in experiment [1], in experiment [2], in [3], in experiment [4], in [7] and in experiment [8] was inactive. The Potency result in experiment [5] and in experiment [6] was “inactive” throughout.
For the compound `CC1=C(O)C(=O)CO1`, the call in experiment [1], in experiment [2], in [3], in experiment [9], in [7] and in experiment [8] was inactive. The Potency entry in experiment [6] was “inactive”.
For the compound `C[C@@H]1NC(=O)[C@@H](N)CNC(=O)[C@H](C2CCNC(N)=N2)NC(=O)/C(=C/NC(N)=O)NC(=O)[C@H](CNC(=O)C[C@@H](N)CCCN)NC1=O` (stereo partly specified), the compound was classed as inactive in [1]. Besides, the ratio activity, negative = inhibition in [3] is 0.698% [at 0.55 µM]. For the same compound, the activity change, negative = cytotoxicity in experiment [4] was 14.8% [at 0.55 µM]; in experiment [6], -24.2% [at 0.55 µM]; in [8] it was 14.7% [at 0.55 µM]. In addition, the activation in experiment [5] was 11.7% [at 0.756 µM]; in [7], -0.65% [at 0.55 µM]. In addition, the viability change, negative = cytotoxic in experiment [9] was 6.23% [at 0.756 µM].
For `C=CCOC(=O)CCCCCCCC`, the outcome in experiment [1], in experiment [2], in experiment [4], in experiment [9], in experiment [7] and in experiment [8] was inactive. Besides, the Potency entry in experiment [5] and in experiment [6] was “inactive” in each case.
For `O=c1c(O)c(O)c1=O`, the call in [1], in [2], in experiment [3], in experiment [4], in experiment [9] and in experiment [7] was inactive. In addition, in [8], the outcome was inactive. In addition, the Potency entry in experiment [5] and in experiment [6] was “inactive” each time.
As for `CC(C)C[P+](C)(CC(C)C)CC(C)C`, the compound was called inactive in experiment [1], in experiment [2], in [3], in experiment [9] and in [8]. In addition, the Potency result in [5] and in experiment [6] was “inactive” throughout.
For `O=S(=O)(O)c1cc(I)c(O)c2ncccc12`, the call in [1], in experiment [2], in experiment [3], in [4], in experiment [9] and in experiment [7] was inactive. Further, the compound was called inactive in experiment [8]. Further, the Potency result in experiment [6] was “inactive”.
In the case of `CC1(C)S[C@@H]2[C@H](NC(=O)Cc3ccccc3)C(=O)N2[C@H]1C(=O)O` (tested in a mixture with another compound), the outcome in [1], in [2], in [3], in [4], in experiment [7] and in experiment [8] was inactive. The Potency entry in experiment [5] and in experiment [6] was “inactive” in each case.
Take `O=C(OOC(=O)c1ccccc1)c1ccccc1`: the outcome in [1], in experiment [2], in experiment [4], in experiment [9], in [7] and in experiment [8] was inactive. For the same compound, the Potency result in experiment [5] and in experiment [6] was “inactive” in each case.
Turning to `C=CCN1CCc2nc(N)sc2CC1`, the outcome in experiment [1], in experiment [2], in experiment [3], in experiment [4], in [7] and in [8] was inactive. Besides, the Potency result in experiment [5] and in experiment [6] was “inactive” in each case.
As to `CCOC(=O)[C@H](CCc1ccccc1)N[C@H]1CS[C@H](c2cccs2)CN(CC(=O)O)C1=O`, the compound was called inactive in experiment [1], in [2], in experiment [3], in experiment [4], in [9] and in experiment [7]. Further, the compound was called inactive in [8]. Also, the Potency entry in experiment [5] and in experiment [6] was “inactive” throughout.
With `CCCC(=O)OC`, the call in experiment [1], in experiment [2], in [3], in experiment [4], in experiment [9] and in experiment [7] was inactive. Besides, the result in experiment [8] was inactive. Moreover, the Potency result in experiment [5] and in experiment [6] was “inactive” each time.
In the case of `Cc1ccccc1OCC(=O)O`, the compound was called inactive in experiment [1], in experiment [2], in experiment [4], in experiment [9], in [7] and in [8]. Besides, the Potency result in [5] and in experiment [6] was “inactive” each time.
For the compound `CC(CC(=O)Cl)CC(C)(C)C` (stereo unspecified), the compound was classed as inactive in experiment [1], in experiment [2], in experiment [3], in [4], in experiment [9] and in experiment [8]. Also, the Potency entry in experiment [5] and in experiment [6] was “inactive” each time.
Consider `Nc1nc(Cl)cc(Cl)n1`, for which the outcome in [1], in experiment [4], in [9] and in experiment [8] was inactive. Further, in experiment [6], the Potency was 55 µM (active).
On to `CCCCN1C(=O)c2ccccc2C1=O`, for which the compound was classed as inactive in experiment [1], in experiment [4], in [9], in [7] and in experiment [8]. Besides, the Potency result in experiment [5] and in experiment [6] was “inactive” throughout.
As for `C[C@@H](CN1CC(=O)NC(=O)C1)N1CC(=O)NC(=O)C1`, the compound was classed as inactive in experiment [1], in experiment [3], in experiment [4], in experiment [7] and in experiment [8]. For the same compound, the Potency entry in experiment [6] was “inactive”.
In the case of `Cc1cc(N)no1`, the outcome in experiment [1], in experiment [9], in experiment [7] and in experiment [8] was inactive. In addition, in experiment [6], the Potency result is “inactive”.
Regarding `CNC(=O)c1c(I)c(NC(C)=O)c(I)c(C(=O)O)c1I`, the result in [4], in [9], in experiment [7] and in experiment [8] was inactive. Further, the Potency result in [5] and in experiment [6] was “inactive” throughout.
On to `CCO[Si](CC(C)C)(OCC)OCC`, for which the compound was classed as inactive in experiment [1], in experiment [3], in experiment [9] and in experiment [7]. Besides, the Potency entry in experiment [6] is “inactive”.
